Experimental data: the supplement of paper PMC10849652
About 7,900 targets were measured; listed, in parts, are those with a hit and a random draw of the rest. About 0.6% of all pairs of compound and target were hits.

compound: C1=CC=C(C=C1)C2=NC(=C(N2)C3=CC=NC=C3)C4=CC(=C(C=C4)Cl)O; assay: log2 fold change, soluble protein after heating vs DMSO (PISA); higher = thermal stabilisation; K562 cells, 10 uM, 30 min; active = over 0.2 and 3.5 SD of the protein, either way, in both replicates (recomputed)
Method in brief: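 Thermal stability values are relative to control samples and come from duplicates. They are expressed as log2 fold changes. For measurement, K562 cells (2×10^6 cells/mL) received 10 μM compound for 30 min, and aliquots were heated for 3 min over 48°C-58°C, pooled, and extracted at 4°C in PBS with 0.5% NP-40. Soluble protein, the supernatant after 21,000xg for 90 min, was quantified by TMTpro 16plex LC-MS/MS with equalised channel sums.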

Chain of UniProt Q12996 (Q12996 whole entry, looked up): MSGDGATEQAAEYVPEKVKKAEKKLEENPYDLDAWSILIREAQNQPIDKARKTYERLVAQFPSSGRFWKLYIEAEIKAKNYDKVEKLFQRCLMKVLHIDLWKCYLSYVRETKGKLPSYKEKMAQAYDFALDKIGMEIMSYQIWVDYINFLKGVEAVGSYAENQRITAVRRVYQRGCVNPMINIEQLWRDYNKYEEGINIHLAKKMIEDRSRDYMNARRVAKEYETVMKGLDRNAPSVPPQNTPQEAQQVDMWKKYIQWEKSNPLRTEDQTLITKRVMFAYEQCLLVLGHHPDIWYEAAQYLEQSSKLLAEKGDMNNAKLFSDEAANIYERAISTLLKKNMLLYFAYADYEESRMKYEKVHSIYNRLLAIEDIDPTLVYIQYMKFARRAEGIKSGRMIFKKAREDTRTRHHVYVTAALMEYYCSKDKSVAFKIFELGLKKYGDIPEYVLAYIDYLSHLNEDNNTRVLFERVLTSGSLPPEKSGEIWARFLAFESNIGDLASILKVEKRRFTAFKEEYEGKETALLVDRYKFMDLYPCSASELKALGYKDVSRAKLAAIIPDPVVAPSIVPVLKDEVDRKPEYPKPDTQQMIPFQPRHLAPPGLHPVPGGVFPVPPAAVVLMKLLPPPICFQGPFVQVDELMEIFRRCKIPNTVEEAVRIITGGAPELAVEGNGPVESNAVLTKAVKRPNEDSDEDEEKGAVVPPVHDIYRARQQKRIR
Chain of UniProt P19397 (P19397 whole entry, looked up): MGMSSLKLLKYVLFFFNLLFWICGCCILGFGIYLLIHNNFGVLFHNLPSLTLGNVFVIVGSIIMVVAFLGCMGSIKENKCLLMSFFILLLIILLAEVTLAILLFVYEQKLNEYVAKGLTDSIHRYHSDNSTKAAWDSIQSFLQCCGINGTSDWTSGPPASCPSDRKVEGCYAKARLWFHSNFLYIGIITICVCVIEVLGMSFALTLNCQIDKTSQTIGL
Chain of UniProt O14578 (O14578 whole entry, looked up): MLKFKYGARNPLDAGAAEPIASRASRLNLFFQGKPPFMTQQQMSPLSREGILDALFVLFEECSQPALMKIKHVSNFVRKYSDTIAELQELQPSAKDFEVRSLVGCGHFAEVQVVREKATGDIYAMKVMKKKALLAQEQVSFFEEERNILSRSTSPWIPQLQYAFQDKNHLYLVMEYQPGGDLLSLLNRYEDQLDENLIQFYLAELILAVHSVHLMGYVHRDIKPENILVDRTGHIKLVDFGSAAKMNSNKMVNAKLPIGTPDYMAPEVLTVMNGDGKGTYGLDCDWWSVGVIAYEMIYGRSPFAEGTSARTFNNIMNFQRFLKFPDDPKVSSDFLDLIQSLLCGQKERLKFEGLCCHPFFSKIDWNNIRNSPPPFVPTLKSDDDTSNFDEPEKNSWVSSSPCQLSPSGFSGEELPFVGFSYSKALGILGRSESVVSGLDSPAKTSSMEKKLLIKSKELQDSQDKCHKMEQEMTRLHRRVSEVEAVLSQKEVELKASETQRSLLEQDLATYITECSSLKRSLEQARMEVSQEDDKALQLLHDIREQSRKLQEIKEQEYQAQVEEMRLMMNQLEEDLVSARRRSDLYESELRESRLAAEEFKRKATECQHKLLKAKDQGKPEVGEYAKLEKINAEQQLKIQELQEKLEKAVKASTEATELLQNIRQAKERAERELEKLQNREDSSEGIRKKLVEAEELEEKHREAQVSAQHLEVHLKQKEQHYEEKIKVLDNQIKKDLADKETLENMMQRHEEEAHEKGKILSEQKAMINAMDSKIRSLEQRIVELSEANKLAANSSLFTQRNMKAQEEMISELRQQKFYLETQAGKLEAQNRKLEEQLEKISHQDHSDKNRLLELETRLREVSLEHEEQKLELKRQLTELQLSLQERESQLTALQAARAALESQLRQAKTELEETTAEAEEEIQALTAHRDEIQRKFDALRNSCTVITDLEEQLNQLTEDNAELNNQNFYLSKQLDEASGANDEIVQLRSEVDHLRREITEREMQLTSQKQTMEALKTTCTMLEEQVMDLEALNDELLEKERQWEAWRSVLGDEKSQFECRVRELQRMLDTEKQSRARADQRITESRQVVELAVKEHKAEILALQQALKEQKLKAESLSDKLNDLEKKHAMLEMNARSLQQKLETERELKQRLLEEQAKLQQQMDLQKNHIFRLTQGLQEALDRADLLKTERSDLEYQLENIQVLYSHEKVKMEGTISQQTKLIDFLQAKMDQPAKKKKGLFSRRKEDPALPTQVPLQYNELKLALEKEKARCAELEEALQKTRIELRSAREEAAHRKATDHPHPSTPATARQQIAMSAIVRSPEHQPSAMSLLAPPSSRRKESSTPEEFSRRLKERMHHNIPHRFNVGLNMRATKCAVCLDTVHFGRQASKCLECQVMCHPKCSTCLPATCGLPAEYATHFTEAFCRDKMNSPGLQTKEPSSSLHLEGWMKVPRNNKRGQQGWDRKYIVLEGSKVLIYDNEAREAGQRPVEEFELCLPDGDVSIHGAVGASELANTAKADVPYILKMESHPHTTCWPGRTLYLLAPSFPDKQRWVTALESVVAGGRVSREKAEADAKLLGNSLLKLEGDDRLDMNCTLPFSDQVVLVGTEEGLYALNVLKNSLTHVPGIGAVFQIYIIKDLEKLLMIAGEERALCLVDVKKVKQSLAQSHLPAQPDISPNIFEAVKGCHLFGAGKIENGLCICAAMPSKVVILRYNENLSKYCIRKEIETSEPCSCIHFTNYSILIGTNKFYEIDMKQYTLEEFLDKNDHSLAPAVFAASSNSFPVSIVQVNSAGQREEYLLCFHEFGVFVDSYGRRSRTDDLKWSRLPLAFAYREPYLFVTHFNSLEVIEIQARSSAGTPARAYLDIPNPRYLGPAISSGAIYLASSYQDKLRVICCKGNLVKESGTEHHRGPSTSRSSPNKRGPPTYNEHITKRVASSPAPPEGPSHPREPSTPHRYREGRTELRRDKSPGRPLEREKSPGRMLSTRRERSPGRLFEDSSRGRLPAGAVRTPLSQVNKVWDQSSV
Chain of UniProt P42574 (P42574 whole entry, looked up): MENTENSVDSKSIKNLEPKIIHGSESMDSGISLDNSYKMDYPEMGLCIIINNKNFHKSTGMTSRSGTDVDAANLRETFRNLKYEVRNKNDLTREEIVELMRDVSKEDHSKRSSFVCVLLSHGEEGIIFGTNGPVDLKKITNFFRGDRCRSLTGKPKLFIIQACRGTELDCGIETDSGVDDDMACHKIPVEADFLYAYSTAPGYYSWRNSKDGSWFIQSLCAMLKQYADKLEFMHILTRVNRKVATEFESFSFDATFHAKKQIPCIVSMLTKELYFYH
Chain of UniProt O75122 (O75122 whole entry, looked up): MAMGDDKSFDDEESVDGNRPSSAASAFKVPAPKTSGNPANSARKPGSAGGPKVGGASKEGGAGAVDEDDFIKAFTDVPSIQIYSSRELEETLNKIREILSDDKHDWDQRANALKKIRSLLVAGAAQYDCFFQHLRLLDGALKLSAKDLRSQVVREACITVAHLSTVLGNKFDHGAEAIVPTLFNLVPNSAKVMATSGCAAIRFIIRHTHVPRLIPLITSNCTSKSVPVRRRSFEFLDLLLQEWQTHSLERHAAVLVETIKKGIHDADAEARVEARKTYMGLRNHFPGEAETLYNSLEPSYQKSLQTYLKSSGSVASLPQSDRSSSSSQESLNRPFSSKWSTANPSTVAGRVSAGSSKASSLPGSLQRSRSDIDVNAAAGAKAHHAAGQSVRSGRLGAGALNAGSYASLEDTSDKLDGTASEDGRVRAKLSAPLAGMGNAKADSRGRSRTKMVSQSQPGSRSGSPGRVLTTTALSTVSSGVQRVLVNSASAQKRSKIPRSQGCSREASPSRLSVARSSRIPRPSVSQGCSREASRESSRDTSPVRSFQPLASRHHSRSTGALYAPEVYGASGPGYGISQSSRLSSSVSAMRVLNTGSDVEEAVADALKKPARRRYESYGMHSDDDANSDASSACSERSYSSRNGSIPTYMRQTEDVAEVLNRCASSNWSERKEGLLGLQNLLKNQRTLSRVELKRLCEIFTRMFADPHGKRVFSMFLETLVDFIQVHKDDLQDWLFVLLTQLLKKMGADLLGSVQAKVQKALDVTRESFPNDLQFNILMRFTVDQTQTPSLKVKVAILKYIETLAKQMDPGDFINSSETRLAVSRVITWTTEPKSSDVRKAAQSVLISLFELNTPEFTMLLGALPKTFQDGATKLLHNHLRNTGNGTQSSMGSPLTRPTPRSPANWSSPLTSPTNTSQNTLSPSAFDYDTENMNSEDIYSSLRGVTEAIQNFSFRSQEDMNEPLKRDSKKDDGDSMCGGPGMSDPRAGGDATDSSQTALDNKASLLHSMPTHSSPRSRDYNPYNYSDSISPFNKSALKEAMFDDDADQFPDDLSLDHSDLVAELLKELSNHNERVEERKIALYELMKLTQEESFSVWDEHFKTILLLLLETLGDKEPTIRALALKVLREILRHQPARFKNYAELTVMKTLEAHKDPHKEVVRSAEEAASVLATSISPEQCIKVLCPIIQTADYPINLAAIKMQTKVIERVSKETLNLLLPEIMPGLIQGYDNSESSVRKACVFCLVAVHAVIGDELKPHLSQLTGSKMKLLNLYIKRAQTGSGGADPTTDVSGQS
Chain of UniProt Q8N1A6 (Q8N1A6 whole entry, looked up): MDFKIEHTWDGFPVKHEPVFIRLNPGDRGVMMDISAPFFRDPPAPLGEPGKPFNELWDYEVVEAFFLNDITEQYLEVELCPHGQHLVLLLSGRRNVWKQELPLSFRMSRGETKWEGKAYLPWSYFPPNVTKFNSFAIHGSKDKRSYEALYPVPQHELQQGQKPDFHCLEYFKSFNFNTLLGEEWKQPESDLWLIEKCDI
Chain of UniProt Q9Y6H1 (Q9Y6H1 whole entry, looked up): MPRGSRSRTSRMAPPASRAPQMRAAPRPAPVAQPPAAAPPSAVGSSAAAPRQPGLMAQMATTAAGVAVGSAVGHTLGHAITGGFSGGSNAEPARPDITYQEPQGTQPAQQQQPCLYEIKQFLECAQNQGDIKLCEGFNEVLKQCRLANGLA
Chain of UniProt Q8N4Q1 (Q8N4Q1 whole entry, looked up): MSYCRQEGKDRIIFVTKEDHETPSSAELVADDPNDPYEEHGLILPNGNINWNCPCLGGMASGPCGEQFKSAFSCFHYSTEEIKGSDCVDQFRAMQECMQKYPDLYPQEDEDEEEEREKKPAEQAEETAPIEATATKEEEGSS

log2 fold change, inactive:
CDC37L1 (UniProt Q7L3B6) 0
CCNB1 (UniProt P14635) -0.016
CIT isoform 4 (UniProt O14578) -0.027
CALCOCO2 isoform 4 (UniProt Q13137) -0.003
CLCN3 isoform 2 (UniProt P51790) 0.025
CHCHD2 (UniProt Q9Y6H1) -0.028
CCNH (UniProt P51946) 0.022
CRK (UniProt P46108) -0.076
CHCHD1 (UniProt Q96BP2) -0.057
CALB1 (UniProt P05937) -0.01
CDK6 (UniProt Q00534) -0.031
COASY isoform 2 (UniProt Q13057) 0.076
CHD3 isoform 3 (UniProt Q12873) 0.388
CHCHD4 isoform 2 (UniProt Q8N4Q1) -0.022
CASP3 (UniProt P42574) 0.086
CSNK2B (UniProt P67870) 0.031
CSTF3 (UniProt Q12996) -0.032
C4orf33 (UniProt Q8N1A6) -0.092
COCH (UniProt O43405) -0.002
CD53 (UniProt P19397) -0.221
CD55 isoform 7 (UniProt P08174) 0.011
CLASP2 isoform 3 (UniProt O75122) -0.01
